Bioassay records: PubChem BioAssay, National Center for Advancing Translational Sciences (NCATS)
HT1080NT lethal – kills 2HG-producing HT-1080-NT fibrosarcoma cells | HT-1080-NT fibrosarcoma viability, CellTiter-Glo ATP luminescence, 48 h | Potency, µM (series often up to 46.1 µM), actives largely listed as cytotoxic | actives 1.6% (n = 360,000);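 also: NT is the 2HG producing partner of a matched IDH1 knockdown line; nearly all actives have a fitted effect of over 55% in size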
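HT-1080-NT; 750 cells/well; 5% FBS RPMI; 48 h compound, 37 degrees C; CellTiter-Glo luminescence; curve fitting and curve-class assignment.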
KB-V1 MDR tox – kills drug-selected multidrug resistant KB-V1 cells | AID 1347076 | KB-V1 MDR cells viability, CellTiter-Glo, 72 h | Potency, µM (highest dose often 46.1 µM), usual class: cytotoxic | actives 3.4% (n = 400,000); also: nearly all actives have a fitted effect of over 60% in size
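Following 72 h at 37 degrees C with compound, KB-V1 cell viability was read by CellTiter-Glo luminescence, medium being phenol-red-free DMEM plus 10% FBS; concentration-response parameters came from normalized, curve-fitted qHTS data.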
HT1080 IDH1KD tx – HT-1080 IDH1 knockdown cell toxicity (counter line); actives 2% (n = 360,000); HT-1080 IDH1 knockdown viability, ATP luminescence, 48 h; AID 686971; Potency, µM (highest dose often 46.1 µM), actives largely listed as cytotoxic
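Luminescent ATP read-out (CellTiter-Glo, 10 min at room temperature) after 48 h compound exposure at 37 °C gave viability of IDH1-knockdown HT-1080 cells. Activity was normalised to DMSO and cell-free wells, then fitted as concentration-response curves.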
IL1B secr inh – blocks inflammasome-driven IL-1 beta release; THP-1 LPS/ATP IL-1B secretion, AlphaLISA, 16 h; stronger effect = lower value; activity change, % at 57.5 µM; actives 4.7% (n = 360,000); AID 743279; in the data active = activity change below about -50%; inconclusive = mostly about -30% to -49%
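THP-1 cells pretreated 1 hr with compounds (up to 57.5 uM final), then stimulated with LPS (250 ng/mL final) plus ATP (1.25 mM final); secreted IL-1B measured by AlphaLISA after 16 hr, decreased signal indicating inhibition.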
KB-3-1 cytotox – KB-3-1 parental cell cytotoxicity | actives 1.4% (n = 400,000) | Potency, µM (series often up to 46.1 µM), hits mostly cytotoxic | KB-3-1 viability, CellTiter-Glo ATP luminescence, 72 h | AID 1347075; also: nearly all actives have a fitted effect of over 60% in size
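Screening of KB-3-1 cells (DMEM, 10% FBS, phenol-red free) ran from lowest to highest compound concentration; after 72 h at 37 °C viability was read luminescently and curves fitted.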
Large screens that a line does not name were inactive. Rows were chosen to be rich in hits. Some 8.8% of all compounds tested hit in one or more screens of this group. Unless noted, calls follow the shape of the dose curve; as a rule, active = well fitted curve in the direction sought with a large enough effect; inconclusive = small, poorly fitted or top-dose-only effect, or another doubt; inactive = no such curve, though single readings can be large; an effect the other way counts as inactive or inconclusive.

Cc1ccc2c(c1)C(O)(CC(=O)/C=C/C=C/c1ccccc1)C(=O)N2 (configuration not stated)	IL1B secr inh -55.7
COc1cccc(CNC(=O)[C@@H]2CCCN2C(=O)[C@@H]2CCCN2C(=O)c2cccc3ccccc23)c1	none
CC1CCC(NC(=O)C2c3ccccc3C(=O)N2Cc2cccs2)CC1 (configuration not stated)	KB-V1 MDR tox 3.7µM
O=C(COc1ccc([N+](=O)[O-])cc1Cl)NCC1CCCO1 (configuration not stated)	none
Cc1cccc(NCc2ccc(Br)cc2)n1	IL1B secr inh -62.4
CCc1ccc(-n2c(=O)c3c(C)c(C(=O)N(C)C)sc3n(CC(=O)NCc3ccco3)c2=O)cc1	KB-V1 MDR tox inconclusive
Cc1ccc(Cl)cc1N1CCN(C(=O)CCS(=O)(=O)c2ccc3c(c2)NC(=O)CO3)CC1	IL1B secr inh -52.9, KB-3-1 cytotox inconclusive
O=C(Nc1ccc(F)cc1)c1cc(-c2ccncc2)nc2c(Cl)cccc12	KB-V1 MDR tox inconclusive
COc1ccc(-c2nc3ccccc3o2)cc1NC(=O)COc1ccc(C)c(C)c1	KB-V1 MDR tox inconclusive, KB-3-1 cytotox 5.8µM (no result: HT1080NT lethal, HT1080 IDH1KD tx, IL1B secr inh)
OCCC1CN(Cc2nc(-c3ccccc3)cs2)CCN1Cc1ccc(F)cc1 (configuration not stated)	KB-V1 MDR tox 9.2µM, IL1B secr inh -76, KB-3-1 cytotox inconclusive
Cc1ccc(OCC(=O)Nc2ccccc2F)cc1C	HT1080NT lethal inconclusive
CC1CC(=O)NN=C1c1ccc(NCCO)c([N+](=O)[O-])c1 (configuration not stated)	KB-V1 MDR tox 0.13µM
O=Cc1ccc(-c2cccc(C(=O)O)c2)o1	KB-V1 MDR tox inconclusive
Cc1ccc(C(=O)Nc2c(-c3cccs3)c(=O)c3ccccc3n2C)cc1	HT1080NT lethal inconclusive, KB-V1 MDR tox inconclusive, HT1080 IDH1KD tx inconclusive
O=[N+]([O-])c1ccc(-c2nc(-c3cccs3)c(-c3cccs3)[nH]2)cc1	HT1080NT lethal inconclusive, KB-V1 MDR tox inconclusive, IL1B secr inh -80.7, KB-3-1 cytotox inconclusive
CCOC(=O)c1c2c(c(=S)n(-c3ccccc3)c1N)CCC2	KB-V1 MDR tox 21µM
CCC(COC)NCc1cn(-c2ccc(OC)cc2)nc1-c1cccc(F)c1 (configuration not stated)	HT1080NT lethal inconclusive, KB-V1 MDR tox 5.17µM, HT1080 IDH1KD tx inconclusive, IL1B secr inh -82.2
Cc1ccccc1C(=O)c1cccn1CC(=O)NC(C)c1ccc2c(c1)OCCO2 (configuration not stated)	KB-V1 MDR tox inconclusive
CC1CN(CCOc2ccccc2-c2ccccc2)CC(C)O1 (configuration not stated)	KB-V1 MDR tox 20.6µM, KB-3-1 cytotox inconclusive
O=C(CN1CCN(c2cccc(C(F)(F)F)c2)CC1)N(C1CCCC1)C1CCS(=O)(=O)C1 (configuration not stated)	KB-V1 MDR tox 20.6µM
CCc1nc2ccc(C(=O)NCCc3ccccn3)cn2c1N(C)CCC(C)C	none
CCC1CCCCN1c1cc(C)nc2cc(-c3cccc(C)c3)nn12 (configuration not stated)	HT1080NT lethal inconclusive, HT1080 IDH1KD tx inconclusive, IL1B secr inh -99
COc1ccc(/C=C/CN2CCCC(C(=O)c3ccc(OC)c(F)c3)C2)cc1 (configuration not stated)	KB-V1 MDR tox inconclusive, IL1B secr inh -93.4, KB-3-1 cytotox inconclusive
CCC(Cc1ccccc1)NC(=O)CCc1ccccc1 (configuration not stated)	none
Oc1ccc(Cl)cc1-c1cc(-c2ccco2)[nH]n1	HT1080NT lethal inconclusive, KB-V1 MDR tox inconclusive, HT1080 IDH1KD tx inconclusive
CC(C)(C)CC(=O)NCC(c1ccc2c(c1)OCO2)N1CCOCC1 (configuration not stated)	KB-V1 MDR tox inconclusive (no result: HT1080NT lethal, HT1080 IDH1KD tx, IL1B secr inh)
Cc1nc([N+](=O)[O-])c(C(=O)OCc2cccc(Br)c2)n1C	none
CCOc1ccccc1CN1CCN(Cc2cc3ccccc3[nH]2)CC1CCO (configuration not stated)	HT1080NT lethal 23µM, HT1080 IDH1KD tx inconclusive, IL1B secr inh inconclusive
